Vif-A3G inh: blocks the Vif interaction with human APOBEC3G; Q9HC16; HeLa A3G-eYFP + Vif (tagged APOBEC3G with the HIV-1 protein that degrades it), YFP fluorescence, overnight; 410,000 compounds, 0.076% hits; AID 602310; Potency, µM (doses to about 46.1 µM), for the others: at the top dose activity, negative = active, usual class: inhibitors; further: potency means the concentration at half of the fitted maximal effect; on the % scale 0 is the no-effect control and ±100 the full control effect; nearly all actives have a fitted effect of over 60% in size
Target sequence (Q9HC16 whole entry, looked up): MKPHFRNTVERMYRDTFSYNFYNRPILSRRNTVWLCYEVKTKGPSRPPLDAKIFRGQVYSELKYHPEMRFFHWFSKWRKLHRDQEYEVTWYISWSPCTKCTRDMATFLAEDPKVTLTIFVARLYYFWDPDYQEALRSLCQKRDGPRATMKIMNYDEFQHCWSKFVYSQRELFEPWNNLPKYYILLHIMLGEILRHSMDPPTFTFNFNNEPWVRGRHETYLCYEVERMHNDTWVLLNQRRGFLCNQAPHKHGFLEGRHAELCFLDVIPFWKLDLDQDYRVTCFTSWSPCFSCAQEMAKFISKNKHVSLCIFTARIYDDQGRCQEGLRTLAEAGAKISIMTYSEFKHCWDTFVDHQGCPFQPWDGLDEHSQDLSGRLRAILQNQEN
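HeLa cells stably expressing Vif and C-terminally eYFP-tagged A3G, seeded overnight at 37 deg C, then exposed to compound by pintool overnight at 37 deg C. Rise in yellow fluorescence (Ex 488/Em 500-530, Acumen) marks blocked Vif-driven A3G degradation.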
Vif-A3F inh: blocks the Vif interaction with APOBEC3F; HeLa A3F-eYFP + Vif (tagged APOBEC3F with the HIV-1 protein that degrades it), YFP fluorescence increase; Potency, µM (titrated, usually from 46.1 µM), without a hit: top-dose activity, negative = active; 390,000 compounds, 0.2% hits; AID 602313; further: potency means the concentration at half of the fitted maximal effect; % of control where 0% means no effect; nearly all actives have a fitted effect of over 65% in size
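HeLa cells stably expressing A3F-eYFP plus Vif, plated and incubated overnight at 37 deg C, then exposed to compounds overnight at 37 deg C. Blocked degradation read as raised yellow fluorescence (Ex 488/Em 500-530).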
VDR inhibitor: blocks the human vitamin D receptor | AID 504847 | Potency, µM, inactives show max response, negative = inhibition, usual class: inhibitors | VDR-SRC2-3 peptide fluorescence polarization, 2 h | 400,000 compounds, 0.93% hits | P11473; further: potency means the concentration at half of the fitted maximal effect; on the % scale 0 is the no-effect control and ±100 the full control effect
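Inhibition of the VDR/SRC2-3 peptide interaction is quantified by fluorescence polarization. Compounds (23 nl, pintool) incubate with the reagents for 2 hours at ambient room temperature.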
TSHR antag: blocks TSH signaling through the human TSH receptor; P16473; TSHR-expressing cells, TSH-stimulated cAMP HTRF, 2 h; hits give low values; activity change, negative = inhibition, % at 11.5 µM; 330,000 compounds, 0.2% hits;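 active means activity change below a set negative limit, meaning inhibition stronger than a set level, cut at about -70% in these data; inconclusive means activity change between two set negative limits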; further: on the % scale 0 is the no-effect control and ±100 the full control effect
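Read-out is FRET at 665 nm (cryptate excitation 337 nm) from a cryptate-tagged anti-cAMP antibody, competed by cell cAMP against cAMP-d2. Compounds are tested on freshly harvested TSHR cells challenged with 4nM TSH (EC80) for 2 hours at 37 deg C.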
PLK1 PBD inh: PLK1 (human) polo-box domain binding inhibition; Potency, µM, for inactives: max response, negative = inhibition, usual class: inhibitors; Plk1 PBD binding of FITC phosphopeptide, fluorescence polarization; P53350; AID 720504; 360,000 compounds, 2.8% hits; further: potency means the concentration at half of the fitted maximal effect; series mostly up to about 57 µM; on the % scale 0 is the no-effect control and ±100 the full control effect; nearly all actives have a fitted effect of over 65% in size
The depositor's hits bear a star; ? = inconclusive; · = no result given. This is a sample that favours compounds with a hit; in the whole collection about 3.1% have one here. Unless noted, the call rests on the fitted dose curve; in most records, active means well fitted curve in the direction sought with a large enough effect; inconclusive means small, poorly fitted or top-dose-only effect, or another doubt; inactive means no such curve, though single readings can be large; an effect the other way counts as inactive or inconclusive.

SMILES	Vif-A3G inh	Vif-A3F inh	VDR inhibitor	TSHR antag	PLK1 PBD inh
Cc1cccc(CNc2ncncc2-c2cccc(C#N)c2)c1	·	·	-17%	·	·
CC(N)=Nc1ccc([N+](=O)[O-])cc1	1%	6%	-8%	3	-3%
CC(=O)NC(c1ccco1)c1cc(Cl)c2ccc(N(C)C)nc2c1O (stereo not drawn)	·	·	·	29	·
CCN(CC)c1ccc(/C=C/C(=O)c2cccnc2)cc1	0%	-2%	12%	8	-12%
NC(=O)CN1CCN(c2nc(-c3ccc(F)cc3)cs2)CC1	4%	1%	1%	-5	30µM*
Cc1cccc(OCCOc2ccccc2C=C(C#N)C#N)c1	?	?	50µM*	-14	-6%
CC(=O)Nc1ccc(SCC(=O)c2cc(C)n(-c3ccccc3F)c2C)cc1	2%	0%	-18%	-15	19µM*
Cc1cc(NC(=O)c2cc(-c3ccccc3Cl)nc3ccccc23)no1	-9%	-18%	12%	-3	-14%
Cc1ccc(N(CC(=O)Nc2ccc(C)c(F)c2)S(=O)(=O)c2c(C)n[nH]c2C)cc1	-1%	-8%	-18%	·	·
Cc1ccc(S(=O)(=O)NC(=O)c2ccc(-c3ccc(C)c4ccccc34)o2)cc1	-25%	-1%	79µM*	-12	27µM*
Cc1ccn(S(=O)(=O)c2ccc(C(C)(C)C)cc2)n1	-2%	9%	-12%	·	-7%
OC(COC(c1ccccc1)c1ccccc1)CN1CCOCC1 (stereo not drawn)	2%	3%	-25%	-3	30µM*
CC(C)NC(=O)Nc1cccc2c1O[C@H](CN(C)S(=O)(=O)c1ccccc1)[C@@H](C)CN([C@H](C)CO)C2=O	0%	0%	8%	-2	-5%
CN(C)c1ccc(/C=C2\SC(=S)N(Nc3ncc(C(F)(F)F)cc3Cl)C2=O)cc1	?	10µM*	-13%	-20	52%
Cc1ccc(C(=O)NNC(=O)c2ccncc2)cc1C	-10%	0%	10%	12	3%
CN(C)c1ccc(C(=S)N2CCN(c3ccccc3)CC2)cc1	-3%	0%	13%	-19	-5%
CCNc1ncc2nc(-c3cc(F)cc(F)c3)c(=O)n(C)c2n1	·	·	5%	·	·
C=CCN1C(=O)/C(=C/c2ccc(OC(C)=O)c(OCC)c2[N+](=O)[O-])SC1=S	-1%	?	-9%	-92*	-19%
Fc1ccc(C2=NNC(=NCc3ccccc3)SC2)cc1F	-11%	?	-7%	9	27µM*
COC(=O)C/C=C/[C@@H](C)[C@H](OC)c1c(Br)ccc2c1OCO2	·	·	9%	·	·
CC(=O)CSc1ncnc2c1cnn2-c1ccccc1	0%	-8%	?	-12	24µM*
Cc1ccc(-c2cc(C(F)(F)F)n3ncc(C(=O)O)c3n2)cc1	-2%	6%	-22%	-2	30µM*
Cc1cc(C(=O)NNC(=S)NCc2ccco2)n(C)n1	0%	3%	?	1	21µM*
COc1ccccc1NC(=O)Nc1ccccc1Br	-6%	-11%	?	-7	12µM*
COC(=O)c1c(NC(=O)c2cccc([N+](=O)[O-])c2)sc(C(N)=O)c1C	-3%	0%	-13%	-2	?
SMILES	Vif-A3G inh	Vif-A3F inh	VDR inhibitor	TSHR antag	PLK1 PBD inh
COc1cc(/C=C(/C#N)C(=O)NCc2ccccc2)cc(OC)c1OC	-8%	4%	-22%	-14	-4%
CSc1ccc(-c2sc(Nc3ccccc3)n[n+]2-c2ccc(F)cc2)cc1	1%	5%	-16%	26	30µM*
COC(=O)c1cn(C(=O)c2cc(OC)c(OC)c(OC)c2)c2ccccc12	-25%	-16%	-5%	33	-3%
COc1ccc(S(N)(=O)=O)cc1N(C)S(=O)(=O)c1ccccc1	-1%	6%	?	-6	27µM*
CCOC(=O)c1cc2c(=O)n3ccccc3nc2n(Cc2ccco2)c1=NC(=O)c1cccc(OC)c1	-6%	1%	1%	-8	-7%
O=C(Nc1cccc(C(F)(F)F)c1)Nc1cc(Cl)ccc1C(=O)O	·	·	50µM*	·	·
Cc1ccc2c(=O)c3cccc(CC(=O)O)c3oc2c1C	·	·	4%	·	·
O=[N+]([O-])c1ccc(N/N=C/c2cccc(O)c2O)cc1	?	-17%	?	-21	27µM*
O=C1OC(Nc2nc3ccccc3s2)c2ccccc21 (stereo not drawn)	2%	4%	4%	1	?
O=[N+]([O-])c1ccc2c(c1)C=C/C2=C/c1ccccc1	-8%	·	·	·	·
